Experimental data reported in the supplement of paper PMC7695840.

The molecules below were run on Staphylococcus aureus MW2 (mecA+) (assay: normalized DsRed fluorescence (growth of mecA+ strain) (fraction of control range); higher = more growth of mecA+ strain). Conditions: compound concentration: 150 uM; cefoxitin: subinhibitory; fluorescent label: DsRed.
Procedure, shortened: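 A 1:1 mix of pre-induced S. aureus MW2 cells, DsRed-labeled with the gene and GFP-labeled without it, was grown in LB with a daily-set subinhibitory antibiotic dose on 150 μM compound (1.5% DMSO) in 1536-well plates, single replicate. Growth lasted 20 h at 37 °C, 90% humidity, without shaking, and DsRed (540/590) and GFP (485/520) were then read. Channels were scaled per plate to single-strain control medians, and plates with high untreated ratios and rows with DsRed/GFP >10 were removed.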

Structure (SMILES) | normalized DsRed fluorescence
CCN(CC)C(=O)/C(C#N)=C/c1cc(O)c(O)c([N+](=O)[O-])c1 [Entacapone] | 1.35
O=C(NCC(O)CO)c1c(I)c(C(=O)NCC(O)CO)c(I)c(N(CCO)C(=O)CO)c1I (centres undefined) | 1.04
CCCCCC(=O)O[C@]1(C(C)=O)CC[C@H]2[C@@H]3CCC4=CC(=O)CC[C@]4(C)[C@H]3CC[C@@]21C | 0.39
Cc1cn([C@H]2C=C[C@@H](CO)O2)c(=O)[nH]c1=O | 0.601
